Experimental data published in PubChem BioAssay AID588742 (Southern Research Specialized Biocontainment Screening …, 2011).
Out of some 1,800 compounds screened, about 410 (23%) were called active. How the calls were made is not given here. The list is a sample of the results. Results with a measured potency or affinity are listed apart.

Experiment: viability of Vero cells under compound – cytotoxicity control for flavivirus capping enzyme inhibitors (AID 588742)
Conditions: cytotoxicity counter-screen; series mostly up to 40 µM
In the case of `O=C(O)CCc1ccc(-c2ccc(Br)cc2)n1-c1ccc(O)cc1`, the outcome is reported as “inactive”.
In the case of `CCCOc1cccc(C2C(C(=O)c3cc4ccccc4o3)=C(O)C(=O)N2c2cc(C)on2)c1` (stereo not given), the outcome is reported as “inactive”.
With `O=c1c2ccccc2nc2ccc(NCc3ccco3)nn12` the outcome was “inactive”.
For `CCOc1cc(/C=N/Nc2ccc(S(=O)(=O)Nc3ccccc3C(=O)O)cc2[N+](=O)[O-])cc(Cl)c1O`, the outcome was “inactive”.
In the case of `Cc1nn(-c2ccccc2)c(Cl)c1/C=N/Nc1ccc(S(=O)(=O)Nc2ccccc2C(=O)O)cc1[N+](=O)[O-]`, the outcome is reported as “inactive”.
For `C=CCOc1cccc(C2C(C(=O)c3ccc(C)o3)=C(O)C(=O)N2c2nccs2)c1` (stereo not given), the outcome was “inactive”.
With `O=C1C(C=NCc2ccco2)=C(O)c2ccccc21` the outcome was “inactive”.
For `CC(C)C(C(=O)O)N1C(=O)/C(=C/C=C/c2ccco2)SC1=S` (stereo not given), the outcome was “inactive”.
With `CC(C(=O)O)N1C(=O)/C(=C/C=C/c2ccco2)SC1=S` (stereo not given) the outcome was “inactive”.
For `Cc1ccc(S(=O)(=O)NN/C(=N/S(=O)(=O)c2ccccc2)c2ccccc2)cc1`, the outcome was “inactive”.
With `Cc1nn(-c2ccccc2)c2c1C(c1ccncc1)C(C#N)=C(N)O2` (stereo not given) the outcome was “inactive”.
For `CCn1nc([N+](=O)[O-])c(C(C#N)c2nc3ccccc3n2C)c(Cl)c1=O` (stereo not given), the outcome was “inactive”.
In the case of `Cn1nc([N+](=O)[O-])c(C(C#N)c2nc3ccccc3n2C)c(Cl)c1=O` (stereo not given), the outcome is reported as “inactive”.
With `COC(=O)c1ccccc1N/C=C1\CCc2c(c(C)nn2-c2ccccn2)C1=O` the outcome was “inactive”.
With `CCc1sc(/C=C(/C#N)C(N)=S)cc1[N+](=O)[O-]` the outcome was “inactive”.
In the case of `Cc1ccc(-n2nc(C)c3c2OC(N)=C(C#N)C3c2ccco2)cc1` (stereo not given), the outcome is reported as “inactive”.
In the case of `CCSc1nnc(NC(=O)c2nc(S(=O)(=O)Cc3ccc(F)cc3)ncc2Cl)s1`, the outcome is reported as “inactive”.
With `CCOC(=O)c1c(-c2ccc(-c3ccccc3)cc2)csc1NC(=O)C1C2CCC(O2)C1C(=O)O` (stereo not given) the outcome was “inactive”.
In the case of `Cc1noc(C)c1C(=O)Nc1ccc(N(C)C)cc1`, the outcome is reported as “inactive”.
With `CCC(=O)OC1(C)C(=O)C=C2C=C(C3CC3)OC=C2C1=O` (stereo not given) the outcome was “inactive”.
For `COc1ccc(/C=N/NC(=O)c2nnn(-c3nonc3N)c2CN(C)C2CCCCC2)cc1`, the outcome was “inactive”.
With `C#CCOc1c(Cl)cc(/C=C2/C(=O)ON=C2C)cc1OCC` the outcome was “inactive”.
For `COc1cc(/C=C2\S/C(=N/S(=O)(=O)Cc3ccccc3)NC2=O)c([N+](=O)[O-])cc1OC`, the outcome was “inactive”.
For `COc1ccc(S(=O)(=O)Nc2c(O)ccc3ccccc23)cc1OC`, the outcome was “inactive”.
With `NC(=S)n1[nH]c(-c2ccc([N+](=O)[O-])cc2)c(N=Nc2ccccc2[N+](=O)[O-])c1=O` the outcome was “inactive”.
In the case of `CN1C(=O)/C(=C/c2ccc(C(=O)Nc3ccc(O)cc3C(=O)O)cc2)SC1=S`, the outcome is reported as “inactive”.
With `Cc1cccc(C)c1NC(=S)NC(=O)c1ccc(Br)o1` the outcome was “inactive”.
With `CS(=O)(=O)c1ncc(Cl)c(C(=O)Nc2ccc(N3CCOCC3)cc2)n1` the outcome was “inactive”.
In the case of `CCC(CO)Oc1cc(NCc2cccc(C)c2)c2ncn(C(C)C)c2c1` (stereo not given), the outcome is reported as “inactive”.
For `CC1(C)CC(=O)C2=C(C1)c1c(ccc3ccccc13)NC2c1cc([N+](=O)[O-])cc([N+](=O)[O-])c1O` (stereo not given), the outcome was “inactive”.
In the case of `N=C1/C(=C\c2ccc(OC(=O)c3ccccc3Cl)cc2)C(=O)N=C2SC(N3CCOCC3)=NN12`, the outcome is reported as “inactive”.
With `Nc1nc(C2C(=O)CCCC2=O)cs1` the outcome was “inactive”.
For `O=C(Nc1c(F)c(F)c(F)c(F)c1F)NC1CCCCC1`, the outcome was “inactive”.
With `O=C(O)c1ccccc1N=Nc1c(O)[nH]c2ccc([N+](=O)[O-])cc12` the outcome was “inactive”.
For `CC(C)c1ccc(N2C(=O)C(Cl)=C(N3CCOCC3)C2=O)cc1`, the outcome was “inactive”.
For `Cc1c(Cl)cccc1NC(CC(=O)c1ccccc1)C(=O)O` (stereo not given), the outcome was “inactive”.
For `O=C(CC(Nc1ccc(Cl)cc1Cl)C(=O)O)c1ccccc1` (stereo not given), the outcome was “inactive”.
With `O=C(NNc1ccc(O)cc1)c1ccc(Br)cc1` the outcome was “inactive”.
With `Cc1cccc(NC(=O)CSc2nnc(-c3ccco3)c(-c3ccco3)n2)c1C` the outcome was “inactive”.
In the case of `Cc1ccc(O)c(NC2=C(Cl)C(=O)N(Cc3ccccc3)C2=O)c1`, the outcome is reported as “inactive”.
In the case of `O=C1/C(=C2\C(=O)N(Cc3ccc(F)cc3)c3ccccc32)SC(=S)N1CCS(=O)(=O)O`, the outcome is reported as “inactive”.
With `Cc1ccc(S(=O)(=O)N2[C@@H](c3cccc(Cl)c3)C(C(=O)O)=CC[C@H]2c2ccc(C(C)C)cc2)cc1` the outcome was “inactive”.
With `O=C(CSc1nc(O)c(Cc2ccccc2)c(=O)[nH]1)Nc1nnc(SCc2ccccc2)s1` the outcome was “inactive”.
With `Oc1cc(CNC2CCCCC2)c(O)cc1CNC1CCCCC1` the outcome was “inactive”.
For `CC(C)C[C@H](N)c1nnc(SCC(=O)Nc2ccc(Br)cc2)o1`, the outcome was “inactive”.
For `Cc1ccc(S(=O)(=O)Cc2ccc(C(=O)N3CCC(C(N)=O)CC3)o2)cc1`, the outcome was “inactive”.
With `CC(C)c1cc2c(c(O)c1O)[C@@]13CCCC(C)(C)C1CC2OC3=O` (stereo not given in full) the outcome was “inactive”.
With `Cc1ccc(-c2csc(NS(=O)(=O)c3cccc(F)c3)n2)o1` the outcome was “inactive”.
With `CCc1c(C)sc(NC(=O)OC)c1C(=O)N1CCCCC1` the outcome was “inactive”.
With `O=C(O)c1ccccc1C(=O)c1ccc(Sc2ccc(Cl)cc2)c([N+](=O)[O-])c1` the outcome was “inactive”.
In the case of `Cc1sc(NC(=O)c2ccco2)c(C(c2ccncc2)N2CCOCC2)c1C` (stereo not given), the outcome is reported as “inactive”.
In the case of `CC1(C)CC(=O)C(C(c2ccco2)C2C(=O)CC(C)(C)CC2=O)C(=O)C1`, the outcome is reported as “inactive”.
With `Cc1noc(NS(=O)(=O)c2ccc(NC(=O)c3ccccc3NS(=O)(=O)c3ccc(F)cc3)cc2)c1C` the outcome was “inactive”.
In the case of `C/C(=N/Nc1ccc(C(=O)O)cc1)c1ccc(O)c(O)c1O`, the outcome is reported as “inactive”.
With `CCS(=O)(=O)c1nc(S(=O)(=O)c2ccc(C)cc2)c(N2CCOCC2)s1` the outcome was “inactive”.
For `O=C(O)c1ccc(/C=N/Nc2ccc(S(=O)(=O)N3CCCC3)cc2[N+](=O)[O-])cc1`, the outcome was “inactive”.
For `O=C1ON=C(c2ccccc2)/C1=C/c1ccc(-c2ccccc2[N+](=O)[O-])o1`, the outcome was “inactive”.
With `O=[N+]([O-])c1cc2c(cc1C=Nc1ccccc1)OCO2` the outcome was “inactive”.
For `Cc1ccc2nsnc2c1S(=O)(=O)N(CCO)Cc1cc2cc3c(cc2[nH]c1=O)OCCO3`, the outcome was “inactive”.
In the case of `COc1cccc(/C=C2/C(=O)NN(c3ccc(F)cc3)C2=O)c1`, the outcome is reported as “inactive”.
For `CCC(C)NC(=O)Cc1ccc(-c2ccccc2)cc1` (stereo not given), the outcome was “inactive”.
With `CC1=NN(c2nc(-c3ccc(Cl)cc3)cs2)C(=O)C1` the outcome was “inactive”.
With `CCCC(=Nc1ccc(N)cc1)C1=C(O)C(C(=O)OC)C(C)(C)CC1=O` (stereo not given) the outcome was “inactive”.
For `O=C1C(O)=C(O)C(=O)c2ccccc21`, the outcome was “inactive”.
With `COC(=O)c1ccc(-c2ccc(C(c3c(C)[nH][nH]c3=O)c3c(C)[nH][nH]c3=O)o2)cc1` the outcome was “inactive”.
In the case of `O=C(Nc1cccc(Oc2ccc(C(=O)O)c(C(=O)O)c2)c1)c1ccc(-c2ccccc2)cc1`, the outcome is reported as “inactive”.
In the case of `CC1CCC(C(C)C)C2=C1C(C#N)(C#N)C(C#N)(C#N)C(c1ccccc1)N2` (stereo not given), the outcome is reported as “inactive”.
With `CC1(C)CC(=O)C(=Cc2cn(CCC#N)nc2-c2ccc(Cl)cc2)C(=O)C1` the outcome was “inactive”.
In the case of `Cc1ccc(-c2nn(-c3ccccc3)cc2/C=C2\SC(=S)N(CC(=O)O)C2=O)cc1`, the outcome is reported as “inactive”.
For `O=C(Nc1ccc(Cl)cc1)C1c2cccc[n+]2CC(=O)N1Cc1ccc2c(c1)OCO2` (stereo not given), the outcome was “inactive”.
With `CCOc1cc(Br)cc(C(c2c(C(=O)O)[nH]c3ccccc23)c2c(C(=O)O)[nH]c3ccccc23)c1O` the outcome was “inactive”.
For `Cc1nn(-c2ccccc2)c2c1C(c1cccs1)C(C#N)=C(N)O2` (stereo not given), the outcome was “inactive”.
In the case of `Cc1ccc(CCNC(=O)C2CCN(S(=O)(=O)N3CCCCC3)CC2)cc1`, the outcome is reported as “inactive”.
In the case of `O=[N+]([O-])c1ccccc1-c1ccc(C(=S)N2CCCCC2)o1`, the outcome is reported as “inactive”.
With `O=[N+]([O-])c1ccccc1-c1ccc(C(=S)N2CCCC2)o1` the outcome was “inactive”.
In the case of `O=C1NN(c2ccccc2)C(=O)/C1=C/c1ccc(-c2ccc(Cl)c(C(=O)O)c2)o1`, the outcome is reported as “inactive”.
With `O=C(O)c1ccc(Cn2cc(/C=C\[N+](=O)[O-])c3ccccc32)o1` the outcome was “inactive”.
For `COc1cc(-c2cccs2)cc(=O)c2c(C)oc(C)c12`, the outcome was “inactive”.
In the case of `CCOc1ccc(/C=C2\SC(=S)N(CCC(=O)Nc3ccccc3C(=O)O)C2=O)cc1`, the outcome is reported as “inactive”.
With `COc1ccc(C(=O)Nc2cc(C(=O)c3ccccc3)c(C)oc2=O)cc1` the outcome was “inactive”.
For `Cc1oc(=O)c(NC(=O)c2ccccc2)cc1C(=O)c1ccccc1`, the outcome was “inactive”.
For `Cc1ccc(C(=O)c2coc3c2C(=O)C(=O)c2ccccc2-3)cc1`, the outcome was “inactive”.
For `O=C(COc1cccc2ccccc12)Nc1cc(Cl)ccc1C(=O)O`, the outcome was “inactive”.
For `O=C1Nc2ccc(F)cc2C12Nc1ccccc1-c1nnc(SCc3ccccc3F)nc1O2` (stereo not given), the outcome was “inactive”.
In the case of `CC1=NOC(=O)/C1=C\c1ccc(-c2ccc(Br)cc2C(=O)O)o1`, the outcome is reported as “inactive”.
For `CCOC(=O)c1c(-c2ccc(C)c(C)c2)csc1NC(=O)C1CC=CCC1C(=O)O` (stereo not given), the outcome was “inactive”.
In the case of `COC(=O)COc1ccc(C2Nc3c(Cl)ccc(C(=O)O)c3C3C=CCC32)cc1` (stereo not given), the outcome is reported as “inactive”.
For `N#C/C(=C(/O)CSc1ccccc1C(=O)O)c1nc2ccccc2s1`, the outcome was “inactive”.
For `COc1ccc(CC(=O)NCc2ccc3c(c2)cc(C)n3C)cc1`, the outcome was “inactive”.
In the case of `CC1=NN(c2nc(-c3ccc(F)cc3)cs2)C(=O)C1`, the outcome is reported as “inactive”.
For `CCC(C(=O)O)N1C(=O)/C(=C/C(C)=C/c2ccccc2)SC1=S` (stereo not given), the outcome was “inactive”.
For `CC(=O)Nc1ccc2nc(N)sc2c1`, the outcome was “inactive”.
With `COc1ccc(NCC(=O)N/N=C2\CCc3ccccc32)cc1` the outcome was “inactive”.
For `CCOC(=O)c1c(N)sc2c1CCS(=O)(=O)C2`, the outcome was “inactive”.
With `CCOC(=O)c1c(N)sc(=S)c2c1CCC2` the outcome was “inactive”.
With `CCCCC1=CC2=C(c3ccco3)C(=O)C(C)(OC(=O)c3ccc(OC)cc3)C(=O)C2=CN1C1CC1` (stereo not given) the outcome was “inactive”.
With `CC1=NOC(=O)/C1=C/c1ccc2c(c1)OCO2` the outcome was “inactive”.
For `CC(=O)c1ccc(NC(=O)CSc2nnc(-c3ccco3)c(-c3ccco3)n2)cc1`, the outcome was “inactive”.
With `Nc1c(C(=O)O)sc2nc(-c3ccccc3)cc(-c3ccc(Cl)cc3)c12` the outcome was “inactive”.
For `CCOC(=O)C1=C(O)/C(=C\c2ccc(CNC(=O)C(=O)Nc3ccccc3)o2)N=C1C`, the outcome was “inactive”.
